Screening data as filed in PubChem.
TDP1 cell CPT: growth inhibition of DT40 Tdp1-/-;hTDP1 cells with camptothecin (screen for TDP1 inhibitors); chicken DT40 Tdp1-/-;hTDP1 cells + 20 nM CPT, ATP luminescence, 48 h; Potency, µM (series often up to 46.2 µM), without a hit: at the top dose activity change, negative = growth inhibition, usual class: inhibitors; 12% of 420,000 active; AID 686979; note: potency is the fitted concentration of half-maximal effect; nearly all actives have a fitted effect of over 55% in size
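Chicken DT40 Tdp1-/- cells stably complemented with human TDP1 were seeded at 400 cells/well in medium containing 20 nM camptothecin, exposed to pin-transferred compounds, and grown at 37 °C for at least 48 hr. Viability was read as ATP luminescence.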
HT1080NT lethal: kills 2HG-producing HT-1080-NT fibrosarcoma cells. 1.6% of 360,000 active. Potency, µM (doses to about 46.1 µM), for inactives: top-dose activity, negative = less viability, actives largely listed as cytotoxic. HT-1080-NT fibrosarcoma viability, CellTiter-Glo ATP luminescence, 48 h. AID 686970;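 note: NT is the 2HG producing partner of a matched IDH1 knockdown line; potency is the fitted concentration of half-maximal effect; 0% = DMSO-treated cells and -100% = media-only wells without cells; nearly all actives have a fitted effect of over 55% in size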
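Toxicity toward the 2HG-producing NT line was scored as %Activity, normalised to DMSO and no-cell wells, from CellTiter-Glo luminescence after 48 hours' treatment.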
TDP1 cell noCPT: qHTS for Inhibitors of human tyrosyl-DNA phosphodiesterase 1 (TDP1): qHTS in cells in absence of CPT; DT40 Tdp1-/- hTDP1 cells, no CPT, ATP luminescence, 48 h; Potency, µM (top dose mostly 46.2 µM), inactives show top-dose activity change, negative = growth inhibition, usual class: inhibitors; 15% of 420,000 active; note: potency is the fitted concentration of half-maximal effect; nearly all actives have a fitted effect of over 55% in size
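DT40 Tdp1-/-;hTDP1 cells, no CPT (DMSO vehicle only), 400 cells/well; compounds pin-transferred; ≥48 hr, 37 °C; CellTiter-Glo 30 min RT dark, luminescence read.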
HT1080 IDH1KD tx: kills HT-1080 cells with IDH1 knockdown; HT-1080 IDH1 knockdown viability, ATP luminescence, 48 h; Potency, µM (doses to about 46.1 µM), without a hit: at the highest dose activity, negative = toxicity, most hits filed as cytotoxic; 2% of 360,000 active;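 note: potency is the fitted concentration of half-maximal effect; 0% = DMSO wells and -100% = cell-free medium wells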
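Knockdown cells (IDH1KD HT-1080) received compounds 2 h after plating at 750 cells/well and were kept 48 h at 37 °C in 5% FBS RPMI. A CellTiter-Glo luminescence read gave % activity for curve fitting.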
IL-1B inflam inh: inflammasome signaling inhibition, IL-1 beta readout. 4.7% of 360,000 active. THP-1 LPS/ATP IL-1B secretion, AlphaLISA, 16 h; active compounds read low. AID 743279. activity change, % at 57.5 µM; in the data active = activity change below about -50%; inconclusive = mostly about -30% to -49%
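THP-1 cells pretreated 1 hr with compounds (up to 57.5 uM final), then stimulated with LPS (250 ng/mL final) plus ATP (1.25 mM final); secreted IL-1B measured by AlphaLISA after 16 hr, decreased signal indicating inhibition.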
* marks the source's active call; other numbers are inactive results; ? = inconclusive; / = no result shown; ! = a repeat was not active. Only some compounds are listed: those with a hit (about 19% of all), similar ones and a draw of the others. Unless noted, calls come from the whole dose curve; as a rule, active = well fitted curve in the direction sought with a large enough effect; inconclusive = small, poorly fitted or top-dose-only effect, or another doubt; inactive = no such curve, though single readings can be large; an effect the other way counts as inactive or inconclusive. Unless noted, % is set by controls: 0 for no effect and ±100 for the full control effect.

SMILES	TDP1 cell CPT	HT1080NT lethal	TDP1 cell noCPT	HT1080 IDH1KD tx	IL-1B inflam inh
CCC(C(=O)O)c1ccccc1 (stereo not drawn)	0%	/	1%	/	/
CCCCn1c(N)c(N(CC)C(=O)C2COc3ccccc3O2)c(=O)[nH]c1=O (stereo not drawn)	-13%	-4%	-10%	-11%	9
COCCN(C(=O)C1CC(=O)N(Cc2ccccc2)C1)c1nc(-c2ccc([N+](=O)[O-])cc2)cs1 (stereo not drawn)	16µM*	-17%	21µM*	-24%	-16
CCC(=O)N1CCN(c2ccc(NC(=O)COc3ccccc3Cl)cc2)CC1	16µM*	?	26µM*	-20%	-55*
N=c1c2c(ncn1Cc1ccco1)Oc1cc(O)ccc1C2c1ccccc1 (stereo not drawn)	18µM*	-16%	?	-13%	-62*
Cc1ccc(C2c3[nH]c4ccccc4c3CCN2C(=O)CCc2ccccc2)cc1 (stereo not drawn)	?	/	21µM*	/	/
COc1ccc(OC)c(NS(=O)(=O)c2ccc3c(c2)CCCN3C(=O)C2CCC2)c1	23µM*	/	?	/	/
Nc1c(C(=O)NCc2ccccc2)nnn1Cc1cccc(Br)c1	4.6µM*	/	5.8µM*	/	/
O=C(NC1CC2CCCC(C1)N2Cc1ccc(F)cc1)c1ccc(F)cc1 (stereo not drawn)	-23%	-6%	?	-5%	-12
Cc1cnc(C(=O)N(c2ccc(N3CCOCC3)cc2)C2C(=O)Nc3ccccc3N=C2c2ccc(F)cc2)cn1 (stereo not drawn)	-7%	6%	?	8%	13
CCOC(=O)C1(C)CCCN1C(=O)c1csnn1 (stereo not drawn)	-11%	15%	12%	-2%	22
NCCCC[C@@H](C(=O)N1CCNCC1)n1cc([C@@H](N)CO)nn1	2%	?	-3%	4%	10
CCOC(=O)CSc1nc(C)cc(C)c1C#N	5%	-2%	-20%	-2%	14
CN(C1CCCCC1)S(=O)(=O)c1ccc(S(=O)(=O)N(CC(=O)Nc2ccccc2)C2CC2)cc1	?	-17%	23µM*	-6%	15
COc1ccc(C(=O)NCc2ccccc2CN2CCCC2)cc1S(=O)(=O)N1CCOCC1	-4%	2%	11%	4%	9
S=c1c2c(nc3nc[nH]n13)CCC2	?	-7%	21µM*	-4%	8
Cc1cccc2nc(-c3cccc(NC(=O)c4ccc(Cl)cc4)c3)cn12	21µM*	-23%	?	-23%	5
COc1ccc(CN(C)S(=O)(=O)c2nnc(NC(=O)c3cccc(F)c3)s2)cc1	-17%	?	?	?	29
Cc1ccc(-c2c(CN3CCN(c4cc(Cl)ccc4C)CC3)csc2C)cc1	16µM*	/	?	/	/
CCCCCCCC(=O)NNC(=O)c1c(O)c2ccccc2n(CCC)c1=O	?	5%	23µM*	8%	13
Oc1ccc(C=Nc2cccc3ccccc23)c(O)c1	?	-6%	-18%	?	-17
O=C(Nc1ccccc1F)C1COc2ccccc2O1 (stereo not drawn)	-19%	15%	7%	0%	14
COc1ccc(OCc2cc(C(=O)N[C@H]3CCCCNC3=O)no2)c(Cl)c1	-25%	-3%	-11%	-3%	15
O=C(N/N=C/c1ccc(O)cc1)c1cc(-c2ccc3c(c2)OCO3)n[nH]1	-26%	?	-27%	?	?
O=C(NS(=O)(=O)Nc1ccccc1)C1=C(N2CCCC2)COC1=O	-3%	1%	-12%	-1%	-9
SMILES	TDP1 cell CPT	HT1080NT lethal	TDP1 cell noCPT	HT1080 IDH1KD tx	IL-1B inflam inh
CCCOC(=O)c1ccccc1O	-9%	/	-24%	/	/
Cc1nc(NC(=O)CSc2nnc(Cn3nnc4ccccc43)n2C)sc1C	-7%	16%	?	9%	-6
COc1ccc(CN2CCN(C(=O)c3cc(-c4cccnc4)nc4ccc(Cl)cc34)CC2)c(OC)c1OC	?	-24%	21µM*	-2%	7
O=C(c1ccc(Cl)c(S(=O)(=O)N2CCOCC2)c1)N(Cc1nnc(-c2ccccc2Cl)o1)C1CC1	21µM*	-3%	15µM*	-1%	-9
Cc1ccc(S(=O)(=O)Nc2ccc3nc(C)oc3c2)cc1	18µM*	0%	10µM*	-21%	13
CCOC(=O)C1(C(=O)OCC)CC1c1ccccc1 (stereo not drawn)	-3%	10%	-23%	10%	-6
CCCN(CCC)CCNC(=O)C1CCN(c2nc3ccc(CC)cc3s2)CC1	8.2µM*	/	6.5µM*	/	/
COc1ccccc1N=c1oc2cc(O)ccc2cc1C(=O)NCC1CCCO1 (stereo not drawn)	?	-1%	?	2%	-1
O=C(NC1CCCCC1)c1ccc(CSc2nc3cccnc3n2Cc2ccccc2F)cc1	?	/	21µM*	/	/
COc1cccc(NC(=O)c2ccccc2N2C(=O)C3C4C=CC(C4)C3C2=O)c1 (stereo not drawn)	-2%	-7%	-17%	-17%	-17
CC(=O)NCCc1c[nH]c2ccc(O)cc12	18µM*!	27%	-18%	5%	2
CN(C)c1ccc(-n2cccc2/C=C/[N+](=O)[O-])cc1	16µM*	6.5µM*	4.1µM*	6.5µM*	-101*
CN(C)CCOCCOc1ccc(Cl)cc1C(C)(C)C	?	?	?	?	-56*
CCOc1ccc(C(C)NC(=O)c2ccc3c(c2)NC(=O)C(C)S3)cc1OCC (stereo not drawn)	-22%	-5%	-14%	-12%	?
Fc1ccc(/C=N/NC(=S)Nc2ccc(Cl)cc2Cl)cc1	7.3µM*	?	5.2µM*	?	29
Cc1ccc(NC2=C/C(=N/S(=O)(=O)c3cccs3)c3ccccc3C2=O)cc1C	?	-1%	7.3µM*	0%	0
CC1(C(=O)NS(=O)(=O)c2ccc(Cl)cc2)CCN1C(=O)C1(c2ccccc2)CCCC1 (stereo not drawn)	?	-16%	?	-18%	16
CN(C(=O)CCNC(=O)Cn1cnc2ccccc2c1=O)c1ccccc1F	11%	5%	-27%	11%	79
O=C(Nc1cccs1)Nc1ccccc1Br	?	6%	?	4%	7
CN(C1CCCCC1)S(=O)(=O)c1ccc(C(=O)N2CCN(c3nc4ccccc4s3)CC2)cc1	23µM*	0%	15µM*	9%	12
